Experimental data published in PubChem BioAssay AID652119 (Broad Institute, 2013).
Values without a mark were called inactive.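 Rule for the calls: active = compounds whose fitted half-maximal cell-killing potency is at most twice their top tested dose; inconclusive = flat curve with 30 to 70% signal loss, or poor fit; inactive = the rest.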

assay: HEK293 cell cytotoxicity, dose response, cytotoxicity control, HEK293T, ATP luminescence, dry powder (AID 652119); conditions: HEK293T viability, CellTiter-Glo ATP luminescence, 48 h; series mostly up to 26 µM; activity change, negative = cytotoxicity: at the top concentration

SMILES | activity change, negative = cytotoxicity
CCOC(=O)C1(CCOc2ccccc2)CCN(Cc2ccc(OC)c(Cl)c2)CC1 | -4.83%
CCOC(=O)C1(CCOc2ccccc2)CCN(C(=O)c2ccc(O)c(Cl)c2)CC1 | -6.97%
CCOC(=O)C1(Cc2cccc(OC)c2)CCN(Cc2ccc(O)c(Cl)c2)CC1 | -15.9%
CCOC(=O)C1(CCOc2ccccc2)CCN(Cc2ccc(OC)cc2)CC1 | -18.6%
CCOC(=O)C1(CCOC)CCN(Cc2ccc(O)c(Cl)c2)CC1 | -8.61%
C=CCOc1ccc(CN2CCC(CCOc3ccccc3)(C(=O)N3CCCC3)CC2)cc1Cl | -23.9%
O=C(NC1CCCC1)C1(CCOc2ccccc2)CCN(Cc2ccc(O)c(Cl)c2)CC1 | -9.61%
CCOC(=O)C1(CCOc2ccccc2)CCN(Cc2cccc(Cl)c2)CC1 | -14.1%
C=CCOc1ccc(CN2CCC(CCOc3ccccc3)(C(=O)N(C)CC)CC2)cc1Cl | -2.65%
C=CCOc1ccc(CN2CCC(CCOc3ccccc3)(C(=O)OCC)CC2)cc1Cl | 39.7%
CC(C)(C)OC(=O)C1(CCOc2ccccc2)CCN(Cc2ccc(O)c(Cl)c2)CC1 | -6.91%
CCOC(=O)C1(CCOc2ccccc2)CCN(Cc2ccc(O)c(Cl)c2)CC1 | -2.14%
CCOC(=O)C1(CCOc2ccccc2)CCN(Cc2ccc3[nH]c(=O)oc3c2)CC1 | -10.6%
CCOC(=O)C1(Cc2ccccc2)CCN(Cc2ccc(O)c(Cl)c2)CC1 | -9.71%
C/C1=C\[C@@H](O)C(C)(C)CCCC2(C)OC2C[C@@H]1OC(=O)c1ccc(O)cc1 (some centres not stated) | -1.63%
C=CCOc1ccc(CN2CCC(CCOc3ccccc3)(C(=O)O)CC2)cc1Cl | 12.4%
O=C(N1CCCC1)C1(CCOc2ccccc2)CCN(Cc2ccc(O)c(Cl)c2)CC1 | -0.18%
O=C(Nc1ccccc1)C1(CCOc2ccccc2)CCN(Cc2ccc(O)c(Cl)c2)CC1 | -6.69%
CC(C)OC(=O)C1(CCOc2ccccc2)CCN(Cc2ccc(O)c(Cl)c2)CC1 | -10.5%
CCOC(=O)C1CCN(C(=O)OC(C)(C)C)CC1 | 5.27%
C/C1=C\C[C@H](OC(=O)c2ccc(O)cc2)/C(C)=C/[C@@H](O)C(C)(C)CCC1 | -21.8%
CCOC(=O)C1(CCOC)CCCN(Cc2ccc(Cl)cc2)C1 (configuration not stated) | -10.5% [at 8 µM]
CCOC(=O)c1c(CN2CCN(CCO)CC2)n(-c2ccccc2)c2cc(Br)c(O)cc12 | -10.7%
CCOC(=O)C1(CCOc2ccccc2)CCN(Cc2ccc(O)cc2)CC1 | -0.127%
CCOC(=O)C1(CCOc2ccccc2)CCN(C(=O)OC(C)(C)C)CC1 | -9.74%
CCNC(=O)C1(CCOc2ccccc2)CCN(Cc2ccc(O)c(Cl)c2)CC1 | -7.22%
C=CCOc1ccc(CN2CCC(CCOc3ccccc3)(C(=O)NC3CCCC3)CC2)cc1Cl | -9.63%
